G9a block: inhibitors of human histone lysine methyltransferase G9a; Q96KQ7; Potency, µM (titrated, usually from 102 µM), for inactives: at the top dose activity, negative = inhibition, actives largely listed as inhibitors; G9a H3K9 monomethylation, AlphaScreen, 2 h; AID 504332; actives 8.8% (n = 350,000); further: potency means the concentration at half of the fitted maximal effect; on the % scale 0 is the no-effect control and ±100 the full control effect; nearly all actives have a fitted effect of over 75% in size
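Readings reflect AlphaScreen signal from monomethyl-H3K9 antibody detection. HMT at 20 nM; substrate b-H3K9 500 nM; cofactor SAM 20 uM; 2 h RT reaction; compounds tested as titrations in qHTS with 15 min preincubation.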
PLK1 PBD block: inhibitors of human PLK1 polo-box domain binding | Potency, µM, without a hit: max response, negative = inhibition, hits mostly inhibitors | AID 720504 | Plk1 PBD binding of FITC phosphopeptide, fluorescence polarization | actives 2.8% (n = 360,000) | P53350; further: potency means the concentration at half of the fitted maximal effect; series mostly up to about 57 µM; on the % scale 0 is the no-effect control and ±100 the full control effect; nearly all actives have a fitted effect of over 65% in size
JMJD2A Tudor: JMJD2A Tudor domain (human) inhibition; Potency, µM (titrated, usually from 114 µM), for inactives: at the top dose activity change, negative = inhibition, most hits filed as inhibitors; AlphaScreen JMJD2A-Tudor / H3K4me3 peptide binding; actives 4.4% (n = 390,000); O75164; AID 504339; further: potency means the concentration at half of the fitted maximal effect; on the % scale 0 is the no-effect control and ±100 the full control effect; nearly all actives have a fitted effect of over 50% in size
HP1b binding inh: inhibitors of HP1-beta chromodomain binding to methylated histone tails; AlphaScreen HP1-beta / biotin-H3K9me3 peptide binding; Potency, µM (highest dose often 114 µM), without a hit: at the highest dose activity change, negative = inhibition, actives largely listed as inhibitors; actives 0.56% (n = 390,000); AID 540317; further: potency means the concentration at half of the fitted maximal effect; nearly all actives have a fitted effect of over 70% in size
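AlphaScreen: HP1-beta (50 nM) preformed 30 min with biotin-H3(1-18)K9me3 peptide (50 nM) in PBS pH 7.4, 0.01% Tween-20. Compound added for 30 min at RT, then streptavidin donor/nickel chelate acceptor beads (10 ug/mL) for 30 min.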
PI5P4Ka inh: PI5P4K alpha (human) kinase inhibition; max response, %; actives 1.2% (n = 330,000); PI5P4Kalpha enzyme, ADP-Glo luminescence, 60 min; stronger effect = lower value; P48426; active means max response of -50% or lower; inconclusive means between -30% and -50%; inactive means -30% or higher; further: value at the top dose of about 77 µM; on the % scale 0 is the no-effect control and ±100 the full control effect
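PI5P4Kalpha ADP-Glo assay; 5 microM ATP final; 60 min RT reaction; HEPES pH 7.4/EGTA/CHAPS, 5% DMSO; controls lacking substrate or enzyme; luminescent end-point.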
BAZ2B block: blocks human BAZ2B; Q9UIF8; AlphaScreen BAZ2B-H3K14Ac peptide displacement; Potency, µM (titrated, usually from 114 µM), inactives show at the highest dose activity change, negative = inhibition, hits mostly inhibitors; actives 4.4% (n = 360,000); further: potency means the concentration at half of the fitted maximal effect; on the % scale 0 is the no-effect control and ±100 the full control effect; nearly all actives have a fitted effect of over 60% in size
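Inhibition is scored as reduced AlphaScreen emission. The BAZ2B/b-H3(5-23)K14Ac complex (50 nM each) in PBS pH 7.4, 0.01% Tween-20 meets compound (up to 110 uM) for 30 min at RT before bead addition.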
* = called active by the depositor; ? = inconclusive; / = not tested or not shown; [ ] = another dose, or the depositor's remark. Rows were chosen to be rich in hits. Some 12% of all compounds tested hit in one or more screens of this group. Unless noted, the call rests on the fitted dose curve; in most records, active means well fitted curve in the direction sought with a large enough effect; inconclusive means small, poorly fitted or top-dose-only effect, or another doubt; inactive means no such curve, though single readings can be large; an effect the other way counts as inactive or inconclusive.

SMILES	G9a block	PLK1 PBD block	JMJD2A Tudor	HP1b binding inh	PI5P4Ka inh	BAZ2B block
CCCc1nn2c(=O)cc(COC(=O)c3ccc4c(c3)OCO4)nc2s1	1%[59 µM]	/	-21%	-15%	/	-15%
Cc1ccc(OCC(=O)O/N=C(\N)Cc2ccc(Cl)cc2)cc1	97%	2.7µM*	?	86%	?	160%
Cc1ccc(S(=O)(=O)N2CCC(c3nnc(-c4cccc(C)c4)o3)CC2)cc1	3.5µM*	/	-17%	1%	/	-16%
O=c1[nH]cnc2nc(-c3ccccc3)c(-c3ccccc3)nc12	12%[59 µM]	-17%	-1%	32%	-2	-7%
C=CCOc1ccc(CN(C)CC(O)COc2ccc(CCC(C)=O)cc2)cc1 (centres undefined)	10µM*	-9%	1µM*	?	-8	-26%
O=C(c1cc(COc2c(F)cccc2F)on1)N1CCN(C2CCCCC2)CC1	3%	24µM*	-29%	0%	-2	-18%
COC(=O)NNC(=S)Nc1ccc(Br)cc1	50µM*	-7%	3%	69%	-2	-11%
COc1ccc(/C=C2\SC(=S)N(CCC(=O)N(CCO)c3ccccc3)C2=O)cc1OC	2%[2.33 µM]	-16%	-21%	6%	-4	-12%
C#CCOCCOCCOCCNc1nc(N2CCN(C(=O)[C@H]([C@@H](C)CC)n3cc([C@@H](N)CC(C)C)nn3)CC2)nc(N2CCN(C(=O)[C@H](CCCCN)n3cc([C@@H](N)C(C)CC)nn3)CC2)n1 (some centres undefined)	-11%[12.7 µM]	-9%	79µM*	7%	-2	79µM*
Cc1ccccc1NC(=O)c1sc2nc3n(c(=O)c2c1C)N=C(c1ccccc1)CS3	-32%[59 µM]	/	-18%	13%	/	?
COc1cc(OC)c(NC(=O)c2noc3c2CSc2ccccc2-3)cc1Cl	1.6µM*	/	2%	61%	/	18%
CCOC(=O)N1CCc2[nH]c3ccc(C)cc3c2C1	10µM*	-28%	?	-35%	6	?
COc1ccc(N=C2C(=Nc3ccc(OC)cc3)N(c3ccc(OC)cc3)C(=S)N2c2ccccc2)cc1	?	0%	?	?	/	2µM*
Cc1ccc2[nH]c3c(c2c1)CN(C(=O)CN1CCN(c2ccccn2)CC1)CC3	20µM*	-10%	-35%	-2%	/	50µM*
CCOC(=O)Cc1ccc(NC(=O)Nc2nnc(N3CCCCC3C)s2)cc1 (centres undefined)	?	/	-24%	21%	/	-27%
COc1ccccc1N1CCN(C(c2ccccc2)c2nnc(-c3ccccc3Cl)o2)CC1 (centres undefined)	-12%[59 µM]	/	-22%	47%	/	-27%
Cc1ccccc1OCc1nc2ccccc2c(=O)n1/N=C/c1cccc([N+](=O)[O-])c1	26%[59 µM]	-4%	-24%	-1%	11	6%
CCc1ccc(CN2CCc3nc(Nc4ccccc4)ncc3C2)cc1	5%[12.7 µM]	/	-24%	13%	/	-34%
Cc1nn(CC(=O)N2CCCCCC2)c(=O)c2cc3occc3n12	9%	?	-27%	8%	1	-19%
Cn1nc(-c2ccccc2)c2nc3ccccc3nc21	35%[59 µM]	21µM*	56%	49%	14	/
O=C(c1ccccc1)N1CCCc2ccccc21	-1%[59 µM]	0%	3%	37%	-1	4%
Cc1cn2c(=O)cc(COC(=O)c3cccc(NC(=O)c4ccc(C(C)(C)C)cc4)c3)nc2s1	8%[59 µM]	/	-14%	11%	/	-2%
NC(=O)CC(NC(=O)c1ccccc1)c1ccc(N2CCN(c3ccc(F)cc3)CC2)c([N+](=O)[O-])c1 (centres undefined)	/	-10%	-19%	30%	-1	-12%
COc1ccc(N2CCN(C(C)C(=O)N(C)Cc3ccccc3)CC2)cc1 (centres undefined)	50µM*	-6%	-21%	-10%	10	-13%
COc1ccccc1C(=O)Nc1cc(Cl)ccc1O	56µM*	2%	-10%	10%	2	-1%
SMILES	G9a block	PLK1 PBD block	JMJD2A Tudor	HP1b binding inh	PI5P4Ka inh	BAZ2B block
COc1cccc(CNCc2ccccc2Br)c1OC	16%[0.501 µM]	0%	1.6µM*	?	0	?
CC1(C)OC(=O)C2(Cc3cc(C(F)(F)F)ccc3N3CCCCC32)C(=O)O1 (centres undefined)	/	/	-18%[57.1 µM]	21%[57 µM]	/	/
CCOc1ccc(Br)cc1C1=NN(C(C)=O)C(c2ccc([N+](=O)[O-])s2)O1 (centres undefined)	?	-13%	?	-7%	-21	?
Cc1ccc(Nc2c(-c3ccccc3)nc3cnccn23)cc1	10%	-7%	10%	36%	-9	-12%
Cc1nc2ccc(S(=O)(=O)N(C)CC(=O)NCc3ccc(N(C)C)cc3)cc2s1	50µM*	-28%	?	-25%	-1	?
N#C/C(=N\Nc1cccc(C(F)(F)F)c1)C(=O)c1ccsc1	40µM*	?	50µM*	-20%	15	40µM*
CC(C)(C)c1n[nH]c(=S)n(N)c1=O	9%[12.7 µM]	-6%	5µM*	-22%	/	?
COc1ccc(CCNc2ccc(C(CC(N)=O)NC(=O)c3cc(OC)ccc3OC)cc2[N+](=O)[O-])cc1 (centres undefined)	45µM*	1%	?	-19%	1	32µM*
N[C@H](CS)C(=O)O	-1%[59 µM]	/	/	/	/	/
COc1ccc(C(CNC(=O)c2ccc(Cl)c(NC(=O)c3cccs3)c2)N2CCCC2)cc1 (centres undefined)	?	-3%	-23%	21%	2	-4%
Cc1ccc(-n2nc(C(=O)N(C)c3ccc(C)c(C)c3)c3c4ccccc4n(C)c3c2=O)cc1	-42%[59 µM]	/	-28%	5%	/	/
CCn1c(C)c2c([n+]1CC)CC(C)(C)CC2=O	16µM*	-6%	32µM*	-3%	/	7%
Nc1c(C(=O)NC2CC2)sc2nc3c(c(-c4ccco4)c12)CC/C3=C/c1ccco1	3.2µM*	?	7.1µM*	14µM*	-96*	0%
Cc1cc(C)n(CC(O)CN2c3ccccc3Sc3ccccc32)n1 (centres undefined)	?	-6%	32µM*	-37%	5	50µM*
CC1CCN(C(=O)CC2C(=O)Nc3c2c(=O)n(C)c(=O)n3Cc2ccccc2)CC1 (centres undefined)	8.9µM*	-7%	-6%	18%	/	23%
S=C(NCc1ccco1)N1CCN(c2ccccc2Cl)CC1	56µM*	-11%	-28%	-11%	0	-32%
CCOc1ccc(CNC(=O)C2Cc3ccccc3N2C(=O)CC)cc1OC (centres undefined)	17%[59 µM]	/	-15%	5%	/	-1%
CCn1c(C)cc(/C=C2/NC(=O)N(c3ccccc3)C2=O)c1C	/	21µM*	?	-9%	-16	?
COC(=O)c1ccc(-c2ccc(/C=N/N3C(=O)C4C5C=CC(CC5)C4C3=O)o2)cc1 (centres undefined)	/	-10%	-4%	5%	2	-28%
Cc1ccc(C)c(CSc2cn(CCNC(=O)c3cccs3)c3ccccc23)c1	7%[59 µM]	/	-11%	35%	/	-22%
CCn1nc(C)c2c(-c3ccccc3)cc(=O)n(C(C)C(=O)Nc3ccc(OC)c(OC)c3)c21 (centres undefined)	10%[59 µM]	/	-19%	4%	/	-21%
CCC(C)n1ncn(-c2ccc(N3CCN(c4ccc(O)cc4)CC3)cc2)c1=O (centres undefined)	7.9µM*	-2%	89µM*	?	-11	-32%
C/C(CC(=O)NC(C)(C)C)=N\NC(=O)c1ccccc1N	?	24µM*	40µM*	4%	8	-20%
CC(C)Cc1nnc(NC(=O)c2ccc3c(c2)OCCO3)s1	-11%[12.7 µM]	0%	-22%	25%	-6	23%
